# Data as given in PubChem BioAssay (NCI).
# About 83,000 compounds went through this panel and 20% of them were active in at least one assay; those are over-represented in the sample as a whole.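 The test compound was applied at a single concentration to cells in 96-well plates for 48 hours, and percent growth was recorded.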 Values without a mark were called inactive. Calls of active or inactive are those of the source. Rule for the calls: active = growth percent below 10; inactive = the rest.
# Key:
# Assay in all cases: NCI-60 one-dose screen, 48 h (100 = growth as untreated, 0 = no growth, -100 = all killed)
# Conditions in all cases: 10 µM
# SR leukemia = tested on: SR leukemia
# OVCAR-8 ovarian = tested on: OVCAR-8 ovarian
# OVCAR-5 ovarian = tested on: OVCAR-5 ovarian
# OVCAR-4 ovarian = tested on: OVCAR-4 ovarian
# SK-OV-3 ovarian = tested on: SK-OV-3 ovarian
# IGROV1 ovarian = tested on: IGROV1 ovarian
# OVCAR-3 ovarian = tested on: OVCAR-3 ovarian
# HS 578T breast = tested on: HS 578T breast
# NCI/ADR-RES ovarian = tested on: NCI/ADR-RES ovarian
# T-47D breast = tested on: T-47D breast
# BT-549 breast = tested on: BT-549 breast
# MDA-MB-435 melanoma = tested on: MDA-MB-435 melanoma
# SW-620 colon = tested on: SW-620 colon
# MCF7 breast = tested on: MCF7 breast
# HCT-116 colon = tested on: HCT-116 colon
# HCC-2998 colon = tested on: HCC-2998 colon
# RPMI-8226 leukemia = tested on: RPMI-8226 leukemia
# KM12 colon = tested on: KM12 colon
Compound,growth (SR leukemia),growth (OVCAR-8 ovarian),growth (OVCAR-5 ovarian) [%],growth (OVCAR-4 ovarian),growth (SK-OV-3 ovarian),growth (IGROV1 ovarian),growth (OVCAR-3 ovarian),growth (HS 578T breast),growth (NCI/ADR-RES ovarian),growth (T-47D breast),growth (BT-549 breast),growth (MDA-MB-435 melanoma),growth (SW-620 colon),growth (MCF7 breast),growth (HCT-116 colon),growth (HCC-2998 colon),growth (RPMI-8226 leukemia),growth (KM12 colon)
COc1ccc(-c2nc(NC(=O)CS(=O)(=O)c3ccc(F)cc3)sc2C)cc1,32.5%,74%,95.4,69.8%,73.6%,54.5%,56%,79.5%,50.6%,33.2%,66.3%,75%,50.9%,57.9%,44.7%,47.4%,–,–
CCCCCC(CCC)COC(=O)c1ccc(OC)cc1 (stereo unspecified),101%,96.5%,–,109%,101%,–,111%,106%,103%,87.7%,104%,106%,104%,92.5%,100%,99.5%,91.8%,109%
C/C(=N\NC(=S)N1CCCC1)c1ccccn1,6.59% (active),11.1%,–,3.92% (active),26.5%,-3.85% (active),23.8%,31.8%,-5.31% (active),18.3%,28.1%,19.2%,22.6%,14.2%,22.3%,14.7%,12.9%,17.4%
CCCCCN(CCCCC)C(C)C(O)c1ccc2cc(Cl)c3ccccc3c2c1 (stereo unspecified),84.7%,99.9%,–,105%,88.8%,98.3%,97.4%,89.4%,98.9%,83.8%,110%,103%,80%,90.6%,65.7%,97.6%,84.1%,103%
O=C(/C=C/c1nnc2n(Cc3ccccc3)c(=O)c3c4c(sc3n12)CCCC4)c1ccccc1,-5.47% (active),19.3%,–,112%,108%,–,68.4%,110%,85.8%,-39.2% (active),82.4%,93.2%,9.38% (active),64.3%,44.1%,87.8%,1.69% (active),55.2%
Cc1ccc(/C(CS(=O)(=O)c2ccc(C)cc2)=N\O)cc1,83.7%,97.2%,–,96.1%,112%,102%,118%,113%,106%,103%,–,89%,106%,91.3%,103%,103%,96.6%,115%
CC(C)(C)CC(C)(C)c1ccc(O)c(Cc2ccc(Cl)cc2Cl)c1,-57.5% (active),-43.4% (active),–,-86.5% (active),-86.6% (active),-82.8% (active),-93.7% (active),-23% (active),-81.1% (active),-72.9% (active),-95.1% (active),-81.1% (active),-84.9% (active),-88.9% (active),-91.8% (active),-89.1% (active),-10.7% (active),-88.5% (active)
COc1cc(C2C=C(c3ccc(Cl)cc3)N=C3SC(C)=CN32)cc(OC)c1OC (stereo unspecified),9.45% (active),93.6%,–,77.4%,118%,96.6%,103%,101%,97.6%,72.2%,88.5%,72.9%,94.5%,67.6%,50.3%,101%,47.5%,94.1%
CCN1CCN(c2ccc(Nc3ncnc4c3nnn4CCc3cc(OC)cc(OC)c3)cc2)CC1,89.2%,87.5%,–,86.7%,101%,111%,99.2%,88.2%,92.3%,73.3%,–,95.4%,102%,85.8%,77.9%,109%,91.1%,99.1%
CC(=O)Nc1ccc(Sc2ccc(NC(C)=O)cc2)cc1,92.9%,94.7%,–,102%,82%,–,102%,104%,95.7%,70.6%,95.5%,104%,104%,97.7%,98.5%,97.2%,99%,96.5%
O=c1[nH]c(=O)n(C2C[C@@H](O)[C@@H](CO)O2)cc1F (stereo partly specified),25.9%,30.2%,–,39%,43.6%,43.1%,30.5%,60.8%,29.6%,54.3%,1.4% (active),37.1%,55.9%,20.7%,16.8%,-6.77% (active),59.2%,33.4%
CC1(C)CNC(=O)N1,95.2%,99.8%,–,99.7%,95.6%,99.9%,108%,98.8%,109%,99.2%,103%,102%,102%,94.5%,91.6%,95.7%,95.8%,104%
N#C/C(=C/c1cc([N+](=O)[O-])ccc1Cl)C(N)=O,8.43% (active),82.5%,–,94.2%,95.5%,69.9%,104%,–,98.2%,90.4%,96.8%,71.5%,46.6%,57.3%,10% (active),106%,68.7%,91.5%
CCCCn1c(=O)[nH]c(N)c(C(c2ccc(Cl)cc2)c2c(N)[nH]c(=O)n(CCCC)c2=O)c1=O,24.2%,46.7%,–,42.7%,56.5%,46%,27.2%,50.6%,103%,21%,49.8%,31.1%,64.2%,21.1%,–,54.7%,25.5%,35.3%
COc1ccc(/C(CS(=O)(=O)c2ccccc2)=N\O)cc1,87%,103%,–,99.4%,112%,109%,125%,104%,115%,93.4%,102%,94.1%,111%,94.6%,125%,112%,101%,123%
COc1ccc(-c2nnc(COc3ccc(NC(=O)Nc4ccccc4)cc3F)o2)cc1,36.1%,96.1%,114,75.7%,99.1%,99.2%,2.7% (active),82%,97.4%,62.1%,79.6%,92.3%,102%,90.3%,69.8%,103%,–,–
COc1ccc2c(c1)/C(=C/c1cc(OC)c(OC)c(OC)c1)C(=O)N2C,17%,28.8%,–,47.3%,19.3%,0.661% (active),-72% (active),-12.4% (active),2.46% (active),-11.1% (active),57.1%,-50.3% (active),1.64% (active),4.54% (active),19.3%,–,-25.2% (active),-20.8% (active)
COc1cc(C2C(C#N)=C(c3c[nH]c4ccccc34)Nc3nc(N)[nH]c(=O)c32)cc(OC)c1OC (stereo unspecified),78.7%,99.1%,–,75.2%,80.6%,80.3%,21%,96%,100%,36.2%,51.6%,38.1%,86.9%,42.2%,74%,93.1%,98.2%,94.1%
